Experimental data as given in PubChem BioAssay (NCI).
This is part of a sample that, as a whole, favours compounds with a hit. Of some 83,000 tested, about 20% had one in any assay.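 Values shown are percent growth following 48 h exposure of cells in 96-well plates to a single concentration of compound; below 10 was considered active.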 A number with no mark means an inactive call. Calls of active or inactive are those of the source.

What was measured:
Experiment in all cases: NCI-60 one-dose screen, 48 h (100 = growth as untreated, 0 = no growth, -100 = all killed)
[1] = system: A549/ATCC NSCLC; settings: 10 µM unless noted
[2] = system: COLO 205 colon; settings: 10 µM
[3] = system: MDA-MB-231 breast; settings: 10 µM unless noted
[4] = system: SF-295 CNS; settings: 10 µM unless noted
[5] = system: UACC-257 melanoma; settings: 10 µM unless noted
[6] = system: HT29 colon; settings: 10 µM unless noted
[7] = system: SNB-19 CNS; settings: 10 µM unless noted
[8] = system: SK-MEL-5 melanoma; settings: 10 µM unless noted
[9] = system: SN12C renal; settings: 10 µM unless noted
[10] = system: UO-31 renal; settings: 10 µM unless noted
[11] = system: A498 renal; settings: 10 µM unless noted
[12] = system: OVCAR-8 ovarian; settings: 10 µM unless noted
[13] = system: OVCAR-5 ovarian; settings: 10 µM unless noted
[14] = system: SK-OV-3 ovarian; settings: 10 µM unless noted
[15] = system: HS 578T breast; settings: 10 µM unless noted
[16] = system: T-47D breast; settings: 10 µM unless noted
[17] = system: HCT-116 colon; settings: 10 µM unless noted
[18] = system: HCC-2998 colon; settings: 10 µM unless noted
[19] = system: RXF 393 renal; settings: 10 µM unless noted
[20] = system: MDA-MB-435 melanoma; settings: 10 µM unless noted

Row | SMILES | growth [1] | growth [2] | growth [3] | growth [4] | growth [5] | growth [6] | growth [7] | growth [8] | growth [9] | growth [10] | growth [11] | growth [12] | growth [13] | growth [14] | growth [15] | growth [16] | growth [17] | growth [18] | growth [19] | growth [20]
1 | NC(Cc1ccc2c(c1)OCO2)c1ccc2c(c1)OCO2 (centres undefined) | 104% | 99.9% | 107% | 96.8% | 103% | 102% | 93.6% | 103% | 94% | 100% | 92.1% | 102% | 109% | 108% | 103% | 113% | 95.5% | 106% |  | 
2 | CC(=O)O[C@H]1C[C@H](O[C@H]2[C@@H](O)C[C@H](O[C@H]3[C@@H](O)C[C@H](O[C@H]4CC[C@@]5(C)C(CCC6C5C[C@@H](O)[C@]5(C)[C@@H](C7=CC(=O)OC7)CC[C@]65O)C4)O[C@@H]3C)O[C@@H]2C)O[C@H](C)[C@H]1O[C@@H]1O[C@H](CO)[C@@H](O)[C@H](O)[C@H]1O (some centres undefined) | -100% (active) | -74.2% (active) | -46.2% (active) | -84% (active) | -100% (active) | -86% (active) |  | -100% (active) | -38.9% (active) | -80.1% (active) | -19.5% (active) | -92.6% (active) | -86.1% (active) | -97.4% (active) | 2.41% (active) | -19% (active) | -90.5% (active) | -95% (active) | -53.8% (active) | -97.9% (active)
3 | O=C(N/N=C/c1ccc([N+](=O)[O-])o1)c1cc([N+](=O)[O-])cc([N+](=O)[O-])c1O | 102% | 107% | 93.5% | 104% | 99.2% | 97.4% | 100% | 95% |  | 80% | 79.7% | 89.8% | 114% | 101% | 104% | 93.5% | 92.6% | 102% | 102% | 98.3%
4 | Nc1c(Br)cc([N+](=O)[O-])cc1[N+](=O)[O-] | 92.3% | 116% | 105% | 105% | 100% | 103% | 102% |  | 104% |  | 92.8% | 98% | 106% | 107% | 106% | 107% | 108% | 102% | 106% | 112%
5 | C/C1=C/C(=O)O[C@@H]2C[C@@H](CC[C@H](C)/C=C\C=C\CC1)O[C@@](OCCc1ccccc1)([C@@H]1CSC(=O)N1)C2 | 15.4% | 5.64% (active) | 11.8% | 17.7% | -3.39% (active) | 8.63% (active) | 21.5% | -21.2% (active) | 39.1% | -62.5% (active) | -29.1% (active) | 46.2% | 11.2% | -32.3% (active) | -2.84% (active) | 61% | 33.5% | 55.9% | -77.1% (active) | 16.7%
6 | CC(C)(C)[Si](C)(C)OC1[C@@H](O[Si](C)(C)C(C)(C)C)[C@@H](CNC(=O)NC(=O)CF)O[C@H]1n1cnc2c(NC(=O)Nc3ccccc3)ncnc21 (some centres undefined) | 26.2% | 84.4% | 85.9% | 79.5% |  | 25.6% |  |  | 44.3% | 77.5% | 70.2% | 51.4% | 91.5% | 89.3% | 29.5% | 71.9% | 21.3% | 46.3% | 65.8% | 70.5%
7 | CC(=O)O[C@@H]1C2=C(C)C3(CC3)[C@@](C)(O)C(=O)C2=C[C@@]1(C)CO | 6.08% (active) |  | -2.64% (active) | -3.92% (active) | -34.7% (active) | 5.12% (active) |  | -86.1% (active) | 12.4% | -51% (active) |  | 7.82% (active) | 4.7% (active) |  | -9.28% (active) | 7.72% (active) | 6.86% (active) | -68.7% (active) | -89.6% (active) | -85% (active)
8 | COc1cc(CNCCc2ccc(Cl)cc2)cc(OC)c1O | 89.8% | 77.5% | 72.2% |  | 90.2% | 64.4% | 75.6% | 72.8% | 75.5% | 61% | 66.3% | 66.3% | 86.7% | 82.7% | 62.6% | 61.7% | 60.9% | 83.2% | 66.3% | -4.7% (active)
9 | Clc1ccc(SSC(Cl)(Cl)Cl)cc1 | 100% | 114% | 116% | 103% | 112% | 101% | 121% | 110% | 102% | 99.9% | 111% | 107% | 105% | 115% |  | 114% | 101% | 110% | 112% | 105%
10 | CCC[CH2][Sn]1([CH2]CCC)[O]C(=O)c2cccc([N+](=O)[O-])c2C(=O)[O]1 | 42.4% | -97.1% (active) | -89.1% (active) | -36.9% (active) | -94.1% (active) | -75% (active) | -92.8% (active) | -89.8% (active) | -83.4% (active) | -100% (active) | -94.5% (active) | -93.1% (active) | -95.6% (active) | 12.2% | -11.6% (active) | -76.3% (active) | -100% (active) | -84.7% (active) | -95.2% (active) | -99.2% (active)
11 | CCOc1c(Cl)cc(CNC(C)C(O)c2ccccc2)cc1OC (centres undefined) | 29.3% | 95% | 59.9% | 48.4% | 51.4% | 53.1% | 91.6% | 82.7% | 79.8% | 92.6% | 32.9% | 56.5% | 103% | 86.3% | 67.5% | 86% | 59.2% | 81.3% | 67% | 1.97% (active)
12 | COc1cc(C2CC(=O)Nc3nc(N)[se]c32)c(OC)c2c1OCO2 (centres undefined) | 58.9% | 112% | 96.3% | 6.71% (active) | 116% | 98.5% | 51.9% |  | 97.3% | 86.8% | 102% | 104% | 108% | 78.3% | 91.2% | 89% | 65.7% | 121% |  | 99%
13 | COc1c(O)c2c3c(c1OC)-c1ccccc1CC3N(C)CC2 (centres undefined) | 103% |  | 96.3% | 99.9% | 103% | 110% | 102% | 108% | 99.9% | 89.9% | 116% | 110% | 109% | 94.2% | 110% | 100% | 95.7% | 111% | 133% | 104%
14 | CNC(=O)Oc1ccccc1-c1ccccc1 | 96.2% | 113% | 114% | 94.5% | 101% | 101% | 97.7% | 107% | 106% | 81.8% | 93.2% | 103% | 111% | 101% | 107% | 105% | 99% | 101% | 120% | 99.3%
15 | Oc1ccc(Br)cc1CN1CCN(Cc2ccc(Cl)cc2)CC1 | 62.3% | 71.1% | 49.2% |  | 86.7% | 70.2% | 87.8% | -3.7% (active) | 89.6% | 47.4% | 105% | 60.6% | 97.7% | 101% | 80.9% | 65.1% | 22.2% |  | 76.7% | 12.8%
16 | OC1CCCCC1N1CCC(c2ccccc2)CC1 (centres undefined) | 106% | 107% | 119% | 98.5% | 109% | 97.3% | 117% | 106% |  | 82.5% | 89.4% | 103% | 107% | 104% | 108% | 96.8% | 94.5% | 93.2% | 124% | 100%
